# D2 PAM-1: human D2 receptor positive allosteric modulation; P14416; AID 624464; DiscoveRx D2 beta-arrestin cells, luminescence, 90 min; 100% = 57 uM dopamine signal; 0.23% of 360,000 active; potentiation, % (test concentration not listed); in the data active = potentiation above about 50%; inconclusive = mostly about 30% to 49%
# Target sequence (P14416 whole entry, looked up): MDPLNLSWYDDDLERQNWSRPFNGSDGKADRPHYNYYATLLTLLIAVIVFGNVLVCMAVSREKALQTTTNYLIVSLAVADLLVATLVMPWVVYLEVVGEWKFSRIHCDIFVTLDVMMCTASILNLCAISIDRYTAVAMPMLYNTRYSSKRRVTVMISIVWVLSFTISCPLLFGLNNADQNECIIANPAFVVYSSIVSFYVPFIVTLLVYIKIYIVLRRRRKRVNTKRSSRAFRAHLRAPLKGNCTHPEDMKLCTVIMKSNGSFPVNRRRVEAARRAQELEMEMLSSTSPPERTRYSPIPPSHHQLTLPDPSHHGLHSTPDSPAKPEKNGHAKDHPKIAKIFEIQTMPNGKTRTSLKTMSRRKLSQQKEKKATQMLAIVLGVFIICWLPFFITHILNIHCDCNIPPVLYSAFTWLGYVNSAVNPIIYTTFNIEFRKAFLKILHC
#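 PathHunter beta-arrestin assay in DiscoveRx D2 cells. Compounds were added with an EC20 of dopamine (50 nM final) for 90 min at 37 deg C. Luminescence was read 1 h after detection reagent, with 57 uM dopamine as the EC100 control.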
# D2 ag-1: human D2 receptor agonism in beta-arrestin assay; P14416; activation, % (no concentration beside the values); 0.084% of 360,000 active; AID 624465; DiscoveRx PathHunter D2 beta-arrestin, luminescence, 90 min; 100% = 57 uM dopamine signal; in the data active = activation above about 40%; inconclusive = between about 15% and that limit
#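 DiscoveRx PathHunter D2 beta-arrestin cells (2,100/well) attached overnight, then compound-stimulated 90 min at 37 C in HBSS/10 mM HEPES/0.1% Tween-20 buffer; beta-galactosidase complementation read by luminescence after 1 h at ambient temperature. Dopamine 57 uM final (EC100) as control.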
# D2 ag-2: agonists of human D2 dopamine receptor | P14416 | HEK293 T-REx D2 cells, calcium flux agonist mode | activation, % at 2 µM | 0.53% of 340,000 active | AID 485358;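 active = activation over 3 SD above normal in the single-dose calcium agonist read, cut at about 30% in these data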; note: 0% is about no effect
#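 Agonism is scored from calcium flux in a force-coupled, inducible HEK293 cell line expressing D2, read kinetically for 180 s after compound addition against dopamine controls.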
# D2 PAM-2: positively modulates the human D2 dopamine receptor allosterically | 0.34% of 340,000 active | potentiation, % at 10 µM | P14416 | HEK293 T-REx D2, calcium flux, EC20 dopamine potentiation;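 active = potentiation over 3 SD above the plate norm, cut at about 30% in these data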; note: 0% is about no effect
#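 Calcium flux readout, no-wash dye, 1 read/s. Inducible HEK293 Trex D2 line, overnight 30 C. Compound alone 180 s (agonist flags), then EC20 dopamine, another 180 s to score potentiation.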
# D2 antag: antagonizes the human D2 dopamine receptor. 2% of 340,000 active. inhibition, % at 10 µM. P14416. AID 485344. HEK293 TREx D2 cells, calcium flux, dopamine EC80; in the data active = inhibition above about 30%; inactive = below that, where a call was filed; note: 0% is about no effect
#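 Tetracycline-induced HEK293 T-REx cells expressing D2 force-coupled to calcium signalling were dye-loaded, exposed to compound for 180 s, then challenged with an EC80 of dopamine; calcium flux was followed kinetically for a further 180 s.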
# Numbers without * were called inactive; ? = inconclusive; . = no result shown. Most compounds without a hit are left out; they make up all but 2.4% or so of the library.
SMILES,D2 PAM-1,D2 ag-1,D2 ag-2,D2 PAM-2,D2 antag
O=C(Nc1cc(C(F)(F)F)cc(C(F)(F)F)c1)c1cccn(Cc2ccccc2Cl)c1=O,.,.,1.6,-5.5,.
O=c1[nH]c2ccccc2n1C1CCN(C(c2cc3ccccc3o2)c2nnnn2Cc2ccccc2)CC1 (configuration not stated),58.3*,2.2,.,.,.
COc1ccc(-n2nnnc2C(CCc2ccccc2)N2CCC(n3c(=O)[nH]c4ccccc43)CC2)cc1 (configuration not stated),27.2,?,.,.,.
CNCCc1c[nH]c2ccccc12,-19.8,4.5,11.3,-6.8,16.2
CCOc1ccc(CN2CCN(C(=O)Cc3ccccc3)CC2)cc1,-21.2,-7.3,0.7,-3.3,-14.1
OC(CN1CCC(c2c[nH]c3ccccc23)CC1)C(F)(F)F (configuration not stated),-9.9,-5.3,0.4,-15.4,77.0*
CN1CCN(c2cc([N+](=O)[O-])ccc2Cl)CC1,-8.8,-4.0,0.6,-32.8,69.4*
COCc1ccc(CN2CCCC(C(=O)c3sccc3C)C2)o1 (configuration not stated),-19.0,-1.1,0.5,-25.0,38.3*
CC(C)NC(C)C(=O)c1ccc2ccccc2c1 (configuration not stated),-19.7,-12.3,-0.9,18.7,46.0*
O=C(COc1ccccc1Cl)N1CCN(CCc2ccncc2)CC1,.,.,-1.4,19.0,.
Cc1oc2cc3oc(=O)c(CCC(=O)N4CCCCC4)c(C)c3cc2c1C,.,.,.,8.3,.
Cc1ccc(Cn2cccc(C(=O)Nc3nnc(C)s3)c2=O)cc1,.,.,20.1,8.9,.
CSc1ccc(CN2CCN(c3ccccc3C)CC2)cc1,-15.3,3.3,0.1,-31.8,70.8*
Cc1cc(C)cc(-n2c(/C=C/c3cccc(F)c3)nc3ccccc3c2=O)c1,.,.,-0.2,7.2,.
Cc1cccc(NC(=O)Cn2cc(C(=O)c3ccccc3)c3ccccc32)c1C,.,.,0.6,-4.1,.
CCCSc1nc2ccccc2c(=O)n1-c1ccccc1OC,.,.,-0.7,4.4,.
O=C(COc1ccccc1[N+](=O)[O-])N1CCN(CCc2ccccn2)CC1,.,.,3.0,-17.8,.
CCC1(C)OC(c2ccccc2)=C/C(=C/C=C2C(=O)NC(=O)NC2=O)O1 (configuration not stated),-15.4,0.4,14.9,-9.1,43.3*
CN(C)C1(CNC(=O)c2ccc(NS(=O)(=O)c3ccc(Cl)c(Cl)c3)cc2)CCCCC1,-3.3,-0.6,0.8,0.4,7.6
O=c1c2ccccc2nc(/C=C/c2ccccc2O)n1-c1ccc(Br)cc1,.,.,0.1,1.8,.
O=C(Cc1ccccc1)N1CCN(Cc2ccc([N+](=O)[O-])cc2)CC1,-5.4,-3.4,-0.4,-1.6,1.3
Cc1cccc(CN2C(=O)CN=C(c3ccccc3Cl)c3cc(Cl)ccc32)c1,.,.,.,-9.7,.
CCCCCCNC(=O)N[C@H](Cc1ccc(O)cc1)C(=O)NCCC[C@H]1CN2C(=NC[C@H]2CCC)N1CC1CCC1,.,.,1.0,7.4,33.7*
Cc1cc2c(C(F)(F)F)cc(=O)oc2c2c1NCCC2,2.8,0.5,19.9,4.8,-17.6
CC(C)OCC(O)CN1CC2C[C@@H](C1)Cn1c2cccc1=O (some centres not stated),3.6,7.0,22.6,-14.3,41.7*
SMILES,D2 PAM-1,D2 ag-1,D2 ag-2,D2 PAM-2,D2 antag
Oc1cc2c(cc1CN1CCN(c3ccccc3)CC1)CCC2,-39.7,-0.7,-0.1,-22.6,72.9*
COc1cccc(-n2c(/C=C/c3ccccc3O)nc3ccccc3c2=O)c1,.,.,-0.8,.,.
CC(=O)N1CCC2(CC1)CC(=O)c1cc(OCC(=O)N3CCC4(CC3)OCCO4)ccc1O2,1.8,2.3,0.1,31.3*,0.2
O=c1c2ccccc2nc(/C=C\c2cccc(Br)c2)n1-c1ccc(O)cc1,.,.,1.0,5.6,.
O=C(COc1ccccc1[N+](=O)[O-])N1CCN(CCc2ccncc2)CC1,.,.,1.4,-7.8,.
Oc1ccc(Cl)cc1CN1CCN(Cc2ccccc2)CC1,-40.6,-2.3,-0.7,-24.0,31.9*
CCSc1nnc(NC(=O)c2cccn(Cc3ccc(Cl)cc3)c2=O)s1,.,.,1.1,-5.4,.
COC(=O)C(O)(c1ccc(NC(=S)NC(=O)c2ccc(Cl)cc2Cl)cc1)C(F)(F)F (configuration not stated),-31.6,-6.3,10.8,32.0*,-0.1
Cc1ccc(S(=O)(=O)N(C)C)cc1NC(=O)C(C)[N+]12CCN(CC1)CC2 (configuration not stated),5.4,-3.8,-7.2,-6.2,31.7*
CCOC(=O)C(NC(=O)CC)(Nc1ccc(C(O)(C(=O)OCC)C(F)(F)F)cc1C)C(F)(F)F (configuration not stated),0.4,-4.1,-0.6,15.2,34.2*
CN1CCN(Cc2nc3ccccc3n2C)CC1,3.7,-2.7,2.2,3.2,-2.8
Cc1ccc(-n2c(/C=C/c3cccs3)nc3ccccc3c2=O)cc1C,.,.,.,6.9,.
O=c1cc(C(F)(F)F)c2cc3c4c(c2o1)CCCN4CCC3,8.6,-0.5,142.7*,-19.7,78.5*
O=c1cccc2n1CC1CC2CN(C(c2ccccc2)c2sc3ncnn3c2O)C1 (configuration not stated),-1.2,-1.7,1.3,4.1,31.6*
CC(C)OP(=O)(OC(C)C)C(O)c1ccc(Br)cc1 (configuration not stated),103.7*,11.6,-0.6,-4.1,0.0
CCCC(CCC)C(=O)OC[N+](C)(C)CCOC(=O)C(O)(c1ccccc1)C1CCCC1 (configuration not stated),-10.6,-5.4,-1.4,-3.6,39.1*
O=[N+]([O-])c1cccc(CN2CCN(Cc3ccc(Br)cc3)CC2)c1,-3.9,-2.3,1.8,-23.4,89.7*
Cc1ccc2c(c1)C1CN(C)CCC1N2C(=O)/C(C#N)=C/c1ccc2c(c1)OCO2 (configuration not stated),-5.5,-1.5,-0.2,-9.5,47.7*
Cc1cccc2sc(NC(=O)c3cccn(Cc4ccccc4)c3=O)nc12,.,.,1.5,8.8,.
Cc1ccc(-n2c(/C=C/c3cccc4ccccc34)nc3ccccc3c2=O)cc1,.,.,0.0,-9.6,.
CCCCc1nn2c(=O)cc(COC(=O)Cc3ccccc3)nc2s1,.,.,2.2,0.8,.
CCOc1ccccc1NC(=O)c1cccn(Cc2ccccc2C)c1=O,.,.,0.9,11.5,.
COc1cccc(CN2CC=C(c3ccc(F)cc3)CC2)c1,-11.8,0.9,2.6,-23.0,72.4*
